Data on 78 compounds can be found in PubChem BioAssay AID1259421 (Broad Institute, 2018).

Structures are written as SMILES. Values joined by “and” are separate entries in the source; they are usually repeats but may differ in a detail not shown here. Equal values may be shown once. The campaign covered roughly 6,400 compounds. About 610 (9.5%) were called active. No stated cut-off is given here; in the data, active means activity change below about -70%; inconclusive means no clear call, values can overlap the other calls; inactive means above that. The sample as a whole holds a higher share of actives than the screen did. Some structures have more than one record in an assay (separate samples or runs), and their calls can disagree.

This test can be described thus: Toxoplasma gondii ME49Luc growth in HeLa cells, luciferase, no IFN-y, primary screen (AID 1259421). The conditions noted are these: T. gondii ME49Luc in HeLa, 72 h, stronger effect = lower value, concentration not given here.
Take `S=c1ccss1`: the activity change, negative = inhibition was 1.03% (inactive).
With `O=C(c1ccc(/C=C/c2n[nH]c3ccccc23)cc1)N1CCNCC1` the figure was -59.7% (inactive); with `CN[C@@H](C)[C@H]1[C@H](O)C[C@@]2(C)[C@@H]3CC[C@H]4C(C)(C)[C@@H](NC)CC[C@@]45C[C@@]35CC[C@]12C`, 6.16% (inactive); with `CN([NH2+][O-])c1cc(O)ccc1O`, 11.6% (inactive).
With `Fc1cccc(/C=N/N=C/c2cccc(F)c2)c1` the figure was 8.5% (inactive) and 8.55% (inactive); with `COc1ccc(Cl)cc1C(=O)NCCc1ccc(C(=O)O)cc1`, 10.3% (inactive).
In the case of `COc1ccc(C(=O)c2ccc(C)cc2)c(O)c1`, the activity change, negative = inhibition was 154% (inactive) and 98.7% (inactive).
Under `CC(=O)[C@H]1CCC2C3CC=C4C[C@@H](OC(=O)CCC(=O)O)CC[C@]4(C)C3CC[C@@]21C` (stereo partly drawn) stands 4.41% (inactive) and 6.51% (inactive); under `COc1cccc(-c2cc(=O)c3cc(OC)ccc3o2)c1`, 316% (inactive); under `COC(=O)C1=C(C)NC(C)=C(C(=O)O[C@H]2CCN(Cc3ccccc3)C2)[C@H]1c1cccc([N+](=O)[O-])c1`, 0.473% (inactive).
With `O=C(O)c1cc(-c2ccccc2)nc2ccccc12` the figure was 42.2% (inactive) and 11.3% (inactive).
For `OC[C@H]1O[C@H](O[C@H]2O[C@H](CO)[C@@H](O)[C@H](O)[C@H]2O)[C@H](O)[C@@H](O)[C@@H]1O`, the activity change, negative = inhibition was 7.53% (inactive).
Under `FC(F)(F)c1ccc(/C=C/c2nc(COc3ccc(CCCCn4ccnn4)cc3)co2)cc1` stands -18% (inactive); under `Oc1ccc(-c2nc3cc(O)cc(Br)c3o2)cc1`, -55.9% (inactive).
Consider `COc1ccc2c(c1)OCC(Cc1ccc(OC)c(O)c1)C2=O` (stereo not drawn), for which the activity change, negative = inhibition is -61% (inactive).
Under `C=C[C@H]1CN2CC[C@H]1C[C@@H]2[C@H](O)c1ccnc2ccc(OC)cc12` stands -4.38% (inactive); under `C[C@]12CC[C@@H]3c4ccc(O)cc4C[C@@H](CCCCCCCCCS(=O)CCCC(F)(F)C(F)(F)F)[C@H]3[C@@H]1CC[C@@H]2O` (stereo partly drawn), -83.4% (active); under `CN(C)c1cc(NC(=O)CNC(C)(C)C)c(O)c2c1C[C@H]1C[C@H]3[C@H](N(C)C)C(=O)C(C(N)=O)C(=O)[C@@]3(O)C(=O)C1C2=O` (stereo partly drawn), 5.81% (inactive).
With `O=C(Oc1cccc2cccnc12)c1ccccc1`, the activity change, negative = inhibition was 9.16% (inactive) and -0.158% (inactive).
Take `COC(=O)c1ccc2c(C(=Nc3ccc(N(C)C(=O)CN4CCN(C)CC4)cc3)c3ccccc3)c(O)[nH]c2c1`: the activity change, negative = inhibition was -75.7% (active).
`CCCn1c(=O)[nH]c(=O)c2[nH]cnc21`: the activity change, negative = inhibition is 6.86% (inactive).
With `CC1=C2C(O)C(=O)OC3CC4C(C)(C)C(=O)C=C[C@]4(C)C(CC1)[C@]23C` (stereo partly drawn) the figure was 9.55% (inactive).
Take `CC[C@H](CC#N)OC(=O)N[C@@H](C)c1cccc(NC(=O)Nc2ccc(-c3cnco3)c(OC)c2)c1`: the activity change, negative = inhibition was -82% (active).
Turning to `C=C1CCC2C(CC2(C)C)C(=O)CCC1O` (stereo not drawn), the activity change, negative = inhibition is 4.7% (inactive).
With `CNC(=O)c1nn(C)c2c1C(C)(C)Cc1cnc(Nc3ccc(N4CCN(C)CC4)cc3)nc1-2` the figure was -73.5% (active).
Under `CC(=O)Nc1ccc(C(=O)O)cc1` stands 5.72% (inactive); under `CCN(CC)c1ccc(C(=C2C=CC(=[N+](CC)CC)C=C2)c2ccccc2)cc1`, -79.9% (active); under `CNC(=O)c1ccc2cc([C@]3(O)CCn4cncc43)ccc2c1`, 9.56% (inactive).
With `CN1CCN(C(=O)C2C3CCC(O3)C2C(=O)O)CC1` (stereo not drawn) the figure was 3.27% (inactive); with `Nc1nccc2c1ncn2[C@@H]1O[C@H](CO)C(O)C1O` (stereo partly drawn), -4.71% (inactive); with `COc1cc2c(cc1O)CC[C@@H]1[C@@H]2CC[C@]2(C)[C@@H](O)CC[C@@H]12`, -44.5% (inactive).
For `CCC1OC(=O)[C@H](C)C(=O)[C@H](C)[C@@H](OC2O[C@H](C)C[C@H](N(C)C)[C@H]2O)[C@](C)(OC)C[C@@H](C)C(=O)[C@@H](C)[C@@H]2N(CCCCn3cnc(-c4cccnc4)c3)C(=O)O[C@]12C` (stereo partly drawn), the activity change, negative = inhibition was -0.624% (inactive).
Under `O=C(/C=C/c1ccccc1)NC(NC(=S)Nc1ccc(Cl)cc1)C(Cl)(Cl)Cl` (stereo not drawn) stands -82.6% (active); under `CO/N=C(/C(=O)NC1C(=O)N2C(C(=O)O)=C(CSc3nc(=O)c(=O)[nH]n3C)CSC12)c1csc(N)n1` (stereo not drawn), -0.639% (inactive); under `COc1nccc(-c2c(-c3ccc(F)cc3)ncn2C2CCC(O)CC2)n1` (stereo not drawn), -77.2% (active).
With `CC(C)=CCC[C@](C)(O)[C@H]1CC[C@]2(C)[C@@H]1[C@H](O)C[C@@H]1[C@@]3(C)CC[C@H](O)C(C)(C)[C@@H]3[C@@H](O)C[C@]12C` the figure was 8.14% (inactive); with `Oc1ccccc1-c1nnco1`, 11.7% (inactive).
As to `COC[C@@H](c1ccc(C(F)(F)F)cc1)N1CCN(C2(C)CCN(C(=O)c3c(C)ncnc3C)CC2)C[C@@H]1C`, the activity change, negative = inhibition was 5.59% (inactive).
As to `COc1ccc(CCN2CCN(CCCc3ccccc3)CC2)cc1OC`, the activity change, negative = inhibition was -27.2% (inactive).
Under `O=C1CCC[C@@H]2[C@@H]3CCC[N+]4([O-])CCC[C@H](CN12)[C@@H]34` (stereo partly drawn) stands -1.57% (inactive); under `CCCSc1ccc2nc(NC(=O)OC)[nH]c2c1`, -54.3% (inactive) and -5.56% (inactive); under `Cn1ccc2cc3c(cc21)CCN3C(=O)Nc1cccnc1`, 104% (inactive) and 4.22% (inactive).
With `CCCCCCCCCCCC1C(=O)C(=O)CC(=O)C1=O` the figure was -89.4% (active) and -2.92% (inactive); with `C#C[C@]1(O)CC[C@H]2[C@@H]3CCC4=CC(=O)CC[C@@H]4[C@H]3CC[C@@]21C`, -67.2% (inactive); with `CO[C@@]1(NC(=O)C2SC(=C(C(N)=O)C(=O)O)S2)C(=O)N2C(C(=O)O)=C(CSc3nnnn3C)CSC21` (stereo partly drawn), 5.67% (inactive).
Under `O=C(/C=C/c1ccc(O)c(O)c1)OC(Cc1ccc(O)c(O)c1)C(=O)O` (stereo not drawn) stands 2.52% (inactive).
With `Cc1cc(I)ccc1Nc1c(C(=O)NOCC2CC2)cc(F)c(F)c1F`, the activity change, negative = inhibition is -58.9% (inactive) and -87.6% (active).
Under `N[C@@H]1c2cccnc2[C@H](OC(=O)N2CCC(n3c(=O)[nH]c4ncccc43)CC2)CC[C@H]1c1cccc(F)c1F` stands -1.69% (inactive); under `N[C@@H](CCC(=O)N[C@@H](CS[NH2+][O-])C(=O)NCC(=O)O)C(=O)O`, 15.6% (inactive); under `CC(SC(=O)c1cccs1)C(=O)NCC(=O)O` (stereo not drawn), 13% (inactive).
Take `C[C@@H]1O[C@@H](O[C@@H]2[C@H](Oc3cc(O)c(C(=O)CCc4ccc(O)cc4)c(O)c3)O[C@H](CO)[C@@H](O)[C@@H]2O)[C@H](O)[C@H](O)[C@H]1O`: the activity change, negative = inhibition is 5.31% (inactive).
With `Cc1cc(C)c(Nc2ccnc(Nc3ccc(C#N)cc3)n2)c(C)c1` the figure was -44.9% (inactive); with `CC(=O)N[C@@H](C=O)[C@@H](O)[C@H](O)[C@H](O)CO`, 11.9% (inactive).
Under `C[N@+]12CCCC[C@@H]1CCC(=C(c1cccs1)c1cccs1)C2` stands 13.6% (inactive).
Under `COc1ccc2[nH]c(S(=O)Cc3ncc(C)c(OC)c3C)nc2n1` (stereo not drawn) stands 29.4% (inactive) and 28.4% (inactive); under `CCS(=O)(=O)N1CCN(c2ccc(Nc3ncc(C(N)=O)c(NC4CC4)n3)cc2)CC1`, -79.3% (active); under `CC(C)Cc1sc(N)nc1-c1ccc(P(=O)(O)O)o1`, 7.23% (inactive).
For `CC1CCC(NC(=O)N(CCCl)[NH2+][O-])CC1` (stereo not drawn), the activity change, negative = inhibition was 75.3% (inactive).
For `COc1ccc2c(c1)CCC1C2CC[C@@]2(C)C1CC[C@@H]2O` (stereo partly drawn), the activity change, negative = inhibition is -9.49% (inactive).
With `C#Cc1cccc(Nc2ncnc3cc(OC)c(OCCCCCCC(=O)NO)cc23)c1` the figure was -82.6% (active); with `CC(C)=CCC/C(C)=C/C=C/C(C)=C/C=C/C(C)=C/C=C/C=C(C)/C=C/C=C(C)/C=C/C=C(\C)CCC=C(C)C`, -16.2% (inactive).
With `COC(=O)C(c1ccccc1Cl)N1CCc2sccc2C1` (stereo not drawn), the activity change, negative = inhibition was 6.54% (inactive).
For `Cc1ccc2c(c1)C(=O)[C@]1(O)CCN(c3ccccc3)C1=N2`, the activity change, negative = inhibition was 7.51% (inactive).
Turning to `O=C(/C=C/c1ccc2ccccc2n1)c1ccncc1`, the activity change, negative = inhibition is 3.25% (inactive).
With `COc1cc2c(Oc3ccc(NC(=O)C4(C(=O)Nc5ccc(F)cc5)CC4)cc3F)ccnc2cc1OCCCN1CCOCC1` the figure was -67.4% (inactive).
Regarding `CC[C@@]1(O)C(=O)OCc2c1cc1n(c2=O)Cc2cc3c(CN(C)C)c(O)ccc3nc2-1`, the activity change, negative = inhibition was -89.6% (active).
With `O=C1Cc2cc(Cl)ccc2N1` the figure was 8.1% (inactive).
For `COc1cc(/C=C(\C#N)C(N)=O)cc(CSc2nc3ccccc3s2)c1O`, the activity change, negative = inhibition is -5% (inactive).
With `CC(C)NC[C@@H](O)c1ccc(NS(C)(=O)=O)cc1` the figure was 2.38% (inactive).
`COc1cc(N2CCC(N(C)C)CC2)ccc1Nc1ncc(Cl)c(Nc2ccccc2P(C)(C)=O)n1`: the activity change, negative = inhibition was -60.2% (inactive).
With `NS(=O)(=O)c1cc2c(cc1Cl)NC(C1CC3C=CC1C3)NS2(=O)=O` (stereo not drawn) the figure was -95.9% (active).
`O=C(O)C1/C(=C\CO)OC2CC(=O)N21` (stereo not drawn): the activity change, negative = inhibition is 6.21% (inactive).
In the case of `CC(C)Cc1ccc([C@@H](C)C(=O)NS(C)(=O)=O)cc1`, the activity change, negative = inhibition is 0.904% (inactive).
As to `NC(C(=O)O)[C@@H]1CC(Cl)=NO1` (stereo partly drawn), the activity change, negative = inhibition was -82% (active).
Regarding `COc1cc(/C=C/C(=O)N2CCN(CC(=O)NC(C)C)CC2)cc(OC)c1OC`, the activity change, negative = inhibition was -0.924% (inactive).
Turning to `CN1CCN(C2Cc3ccccc3Sc3ccc(Cl)cc32)CC1` (stereo not drawn), the activity change, negative = inhibition was 7.98% (inactive).
With `COc1cc2ncnc(Nc3ccc(Oc4ccccc4)cc3)c2cc1OC` the figure was 2.86% (inactive); with `COc1cc(N)c(Cl)cc1C(=O)N[C@@H]1CCN(CCCOc2ccc(F)cc2)C[C@@H]1OC`, 6.27% (inactive).
